# Assay outcomes as filed in PubChem.
# Shown are actives, neighbours in structure and some others; about 2.6% of the full set was active somewhere.
# PRMT1 FP inh: blocks human protein arginine methyltransferase 1; inhibition, % at 2.79 µM; actives 1.3% (n = 370,000); recombinant PRMT1, activity-based probe fluorescence polarization; Q99873;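 active = inhibition above about 21% made by adding two undisclosed values, limit read from the data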
# Fam108B counter: counter-screen for RBBP9 inhibitors: inhibitors of mouse Fam108B | recombinant Fam108B, FP-Rh probe fluorescence polarization | inhibition, % at 9.51 µM | actives 0.33% (n = 300,000);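 active = inhibition above the screen mean inhibition plus 3 SD, computed separately per campaign, cut at about 18% in these data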;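 also: inhibitors lower polarization as less probe binds the enzyme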
# PAD4 FP inh: inhibitors of human PAD4. recombinant PAD4, RCA probe fluorescence polarization. actives 0.41% (n = 330,000). Q9UM07. AID 485272. inhibition, % at 6.36 µM;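 active = percent inhibition above a cutoff equal to the mean of all tested compounds plus 3 SD, cut at about 15% in these data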
# PME-1 primary: PME-1 (human) inhibition; recombinant PME-1, FP-Rh probe fluorescence polarization; Q9Y570; inhibition, % at 5.9 µM; actives 0.53% (n = 320,000);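 active = inhibition above the campaign mean of all compounds plus 3 SD, cut at about 26% in these data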;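 also: competitive labeling of PME-1 active site by serine hydrolase directed probe; inhibitors block probe labeling so polarization falls and inhibition rises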
# SIAE inh: inhibitors of human sialic acid acetylesterase SIAE. Q9HAT2. SIAE FP-Rh probe binding, fluorescence polarization. inhibition, % at 9.66 µM. actives 0.69% (n = 370,000). AID 1053197;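 active = inhibition above a cutoff: mean of compounds within the control limits plus 3 SD of those, cut at about 17% in these data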
# Target sequence (Q9HAT2 whole entry, looked up): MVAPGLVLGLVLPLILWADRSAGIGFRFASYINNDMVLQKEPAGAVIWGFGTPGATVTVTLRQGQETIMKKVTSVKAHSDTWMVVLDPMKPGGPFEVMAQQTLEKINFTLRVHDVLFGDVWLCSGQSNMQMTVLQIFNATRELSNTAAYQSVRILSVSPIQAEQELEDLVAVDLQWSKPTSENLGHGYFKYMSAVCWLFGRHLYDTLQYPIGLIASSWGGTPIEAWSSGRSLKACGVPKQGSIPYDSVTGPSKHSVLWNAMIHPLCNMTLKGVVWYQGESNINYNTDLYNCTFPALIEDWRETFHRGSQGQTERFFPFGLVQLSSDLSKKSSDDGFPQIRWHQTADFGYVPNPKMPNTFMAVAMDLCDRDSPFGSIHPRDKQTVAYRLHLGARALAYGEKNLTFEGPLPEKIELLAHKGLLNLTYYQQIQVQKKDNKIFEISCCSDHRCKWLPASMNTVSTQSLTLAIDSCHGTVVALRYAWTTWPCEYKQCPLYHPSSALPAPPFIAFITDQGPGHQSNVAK
# TCR CD3 inh: human TCR-CD3 binding inhibition. actives 0.37% (n = 360,000). inhibition, % at 9.4 µM. TAMRA-labeled TCR probe fluorescence, biochemical;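 also: recombinant mutant TCR 2C K166C tagged with TAMRA read by polarization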
# BSA TAMRA ctr: interferes with TAMRA-BSA probe, flagging TCR-CD3 hits; inhibition, % at 9.4 µM; TAMRA-labeled BSA probe fluorescence counterscreen; actives 10% (n = 1,200); shares compounds with TCR CD3 inh; in the data active = inhibition above about 23%
# TCR-CD3 conf: TCR-CD3 interaction inhibition, confirmation; actives 48% (n = 1,200); inhibition, % at 9.4 µM; shares compounds with TCR CD3 inh; TAMRA-labeled TCR probe fluorescence binding assay
# PRMT1 confirm: PRMT1 (human) inhibition, FP confirmation | actives 42% (n = 3,300) | shares compounds with PRMT1 FP inh | inhibition, % at 2.79 µM | recombinant His-PRMT1, activity-based probe fluorescence polarization;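 active = mean inhibition across replicates above the hit cutoff derived for the earlier primary screen, cut at about 22% in these data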
# SIAE confirm: confirmation of human SIAE inhibitors | shares compounds with SIAE inh | SIAE FP-Rh activity-based probe, fluorescence polarization | inhibition, % at 9.66 µM | actives 13% (n = 2,300) | AID 1117263;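 active = mean inhibition of the replicates above the hit cutoff set in the primary screen, cut at about 17% in these data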;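 also: inhibitors lower polarization as more probe stays unbound to SIAE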
# A number is an active result; i = inactive; nt = no result shown; + = active, no number. Rule as the data show it, unless noted: active = inhibition above about 19%; inactive = the rest.
SMILES,PRMT1 FP inh,Fam108B counter,PAD4 FP inh,PME-1 primary,SIAE inh,TCR CD3 inh,BSA TAMRA ctr,TCR-CD3 conf,SIAE confirm,others
C[C@H]1[C@@H](NC(=O)C2CCC2)CC[C@@]23CCCN2C(=O)CCC[C@@H]13,i,nt,nt,nt,i,nt,nt,nt,nt,
O=C(COC(=O)Cc1cccs1)Nc1ccc(OC(F)(F)F)cc1,78.0,i,i,i,133.1,62.0,i,i,i,
C[C@](N)(Cc1ccc(O)c(O)c1)C(=O)O,i,nt,nt,nt,18.2,22.0,i,i,i,
CCOC(=O)C1=C(C)NC(C)=C(C(=O)OCC)C1c1cn(-c2ccccc2)nc1-c1ccco1,i,i,i,i,i,i,nt,nt,nt,
O=C(O)CCc1nn2cc(-c3ccccc3)nc2[nH]c1=O,i,i,i,i,i,i,nt,nt,nt,
CC(C)(C)OC(=O)/C=C/[C@@H](CC1CCCC1)Sc1ccc(C(C)(C)C)cc1,i,nt,nt,nt,i,nt,nt,nt,nt,
Cc1cc(-c2n[nH]c(=S)n2N=Cc2ccc(OCc3ccccc3)cc2)n[nH]1,i,nt,nt,nt,i,nt,nt,nt,nt,
O=C(CCc1ccc(S(=O)(=O)N2CCOCC2)cc1)N/N=C/c1ccc(O)c(O)c1O,32.8,i,i,i,27.9,28.4,i,25.3,i,PRMT1 confirm=50.1
CCC(C)N(C(=O)CSc1nnc(-c2cc(OC)c(OC)c(OC)c2)o1)C(C)CC (stereo not given),i,nt,nt,nt,i,nt,nt,nt,nt,
O=C(NNC(=S)NC(=O)c1cccc([N+](=O)[O-])c1)c1ccc(Br)cc1,i,i,i,i,i,20,i,i,nt,
C=CCn1c(COc2ccc(C)cc2)nnc1SCC(=O)c1ccc(-c2ccccc2)cc1,i,nt,nt,nt,i,nt,nt,nt,nt,
O=C(NCC(c1ccccc1)c1ccccc1)[C@H](Cc1c[nH]c2ccccc12)NC1(C(=O)NC2CCCCC2)CCCCCC1,i,nt,nt,nt,i,nt,nt,nt,nt,
COC(=O)CSc1nnc(-c2cccs2)o1,i,nt,nt,nt,i,nt,nt,nt,nt,
Nc1ccc2c(c1)C/C(=C/c1ccco1)C2=O,39.3,i,i,i,22.8,22.4,i,i,i,PRMT1 confirm=33.2
COC(=O)[C@]12C=CCN1[C@H](c1ccc(Cl)cc1)c1c(c3ccccc3n1S(=O)(=O)c1ccc(C)cc1)C2,i,nt,nt,nt,i,nt,nt,nt,nt,
COC1(OC)C(/C=C/c2ccc(Cl)cc2)C(C#N)(C#N)C1(OC)OC (stereo not given),i,i,i,i,i,21,i,i,nt,
NNC(=O)c1oc2nc(-c3ccco3)cc(-c3ccco3)c2c1N,38.3,i,i,i,50.5,25.3,i,i,73.9,
C[C@@H]1CCN(C2CC2)S(=O)(=O)c2c(cccc2N2CCC[C@H]2C)O1,i,nt,nt,nt,i,nt,nt,nt,nt,
O=C(N/N=C/c1cn(Cc2cccc(F)c2)c2ccccc12)c1cc(O)cc(O)c1,i,nt,nt,nt,36.6,47.3,i,27.0,i,
O=C(NCc1ccc(C(=O)NCC2CCCO2)cc1)c1cccc(Br)c1 (stereo not given),i,nt,nt,nt,i,nt,nt,nt,nt,
O=C1c2ccccc2-c2onc3ccc(N4CCCC4)c1c23,89.5,nt,nt,nt,76.3,110.8,186.0,144.8,56.4,PRMT1 confirm=74.0
Cc1ccccc1C(=O)NNC(=S)NC(=O)c1cccnc1,i,i,i,i,i,25.8,i,20.0,nt,
CC(COc1cccc(Br)c1)CN1CCC(C(O)(c2ccccc2)c2ccccc2)CC1 (stereo not given),i,nt,nt,nt,i,nt,nt,nt,nt,
CCOC(=O)[C@]12CCCCC/C=C\1N(CCc1ccc(Cl)cc1)C(=O)[C@H]2CC(=O)N1CCN(C(=O)C2CC2)CC1,i,nt,nt,nt,i,nt,nt,nt,nt,
O=C(/C=C1\C(=O)Nc2ccccc21)/C=C1\C(=O)Nc2ccccc21,53,nt,nt,nt,19,i,nt,nt,nt,PRMT1 confirm=74
SMILES,PRMT1 FP inh,Fam108B counter,PAD4 FP inh,PME-1 primary,SIAE inh,TCR CD3 inh,BSA TAMRA ctr,TCR-CD3 conf,SIAE confirm,others
COc1cc([N+](=O)[O-])c2ncsc2c1,i,i,i,i,i,i,nt,nt,nt,
Cc1ccc(S(=O)(=O)N(C)[C@H]2C[C@H]3c4cc(N5CCOCC5)ccc4CCN3C[C@H]2[C@H](C)O)cc1,i,nt,nt,nt,i,nt,nt,nt,nt,
CS(=O)(=O)c1ccc(C(=O)Nc2nc(-c3ccco3)c(-c3ccco3)s2)cc1,35.3,nt,nt,nt,46.7,33.5,i,i,i,PRMT1 confirm=28.4
Oc1ccc(/C=N/N=C/c2ccc(O)c(O)c2)cc1O,i,i,i,i,i,50.9,i,67.4,nt,
COc1cccc2c1C(=O)c1c(O)c3c(c(O)c1C2=O)CC(O)(C(C)=O)CC3OC1CC(O)C(O)C(C)O1 (stereo not given),+,nt,nt,nt,68.2,133.6,179.7,141.8,55.3,
CC(=O)CC[C@@H]1CC[C@]2(CCCN(C(=O)c3ccco3)C2)O1,i,nt,nt,nt,i,nt,nt,nt,nt,
CC(C)(C)OC(=O)N[C@@H](Cc1ccccc1)c1nnc(S(=O)(=O)Cc2cccc(F)c2)o1,nt,i,i,i,nt,nt,nt,nt,nt,
CCOc1ccc(Nc2ccc(N)c(S(=O)(=O)O)c2)cc1,35.8,nt,nt,nt,21.1,42.4,i,20.9,i,PRMT1 confirm=i
COc1cccc2cc(C(C)=O)c(=O)oc12,i,i,i,i,i,i,nt,nt,nt,
Cc1c(C(=O)NCc2ccc3c(c2)OCO3)sc2nc(-c3ccccc3)cn12,i,i,i,i,i,i,nt,nt,nt,
O=C1C=CC(=O)c2c(O)c(CO)c(CO)c(O)c21,49.8,nt,nt,nt,52.7,78.0,i,59.2,43.5,
COc1ccc2c3c(cccc13)C(=O)CC2,145.1,nt,nt,nt,72.8,56.9,i,i,i,PRMT1 confirm=80.8
N/C(Cc1cccc2ccccc12)=N\OC(=O)c1ccccc1F,49,nt,nt,nt,41,i,nt,nt,i,PRMT1 confirm=i
CC(=O)Nc1ccc(C(=O)N/N=C/c2cc(Br)cc(Br)c2O)cc1,i,i,i,i,32.7,39.6,i,41.9,i,
C/C(=N\NC(=O)c1ccc(N2CCCC2=O)cc1)c1ccc(O)cc1O,i,i,i,i,22.3,23.6,i,i,i,
COc1ccccc1C1c2c(ncn(-c3ccccc3)c2=N)Oc2ccc3ccccc3c21 (stereo not given),i,nt,nt,nt,i,nt,nt,nt,nt,
CCOc1cc(CNCc2ccccc2)ccc1OCc1ccc(Cl)cc1,i,i,i,i,i,i,nt,nt,nt,
CCCNC(=O)c1nnsc1S(=O)c1ccc(Cl)cc1 (stereo not given),95.2,nt,nt,nt,i,i,nt,nt,nt,PRMT1 confirm=90.2
COCCN=c1scc(-c2ccco2)n1/N=C/c1ccc(O)c(O)c1O,40.4,i,i,i,28.3,25.8,i,23.8,i,
CSCC(C)N1CCC(n2nccc2NC(=O)CCCc2ccccc2)CC1 (stereo not given),30,i,i,i,i,i,nt,nt,nt,PRMT1 confirm=24
O=C(CCC(=O)Nc1cccc(Cl)c1)N/N=C/c1cc([N+](=O)[O-])ccc1O,i,i,i,i,17.7,28.5,i,40.9,i,
CC1(C)OC(=O)C(=CNc2cccc(O)c2)C(=O)O1,i,i,i,i,i,i,nt,nt,nt,
O=C(Nc1ccc(F)cc1)OCc1cn(Cc2ccc(C(F)(F)F)cc2)nn1,i,nt,nt,nt,i,nt,nt,nt,nt,
CN=c1scc(C)n1/N=C/c1ccc(O)c(O)c1O,26.1,i,i,i,18.7,52.7,i,64.9,i,
O=C(NC(=S)Nc1ccccc1O)c1ccccc1Cl,i,i,i,i,i,23,i,i,nt,
